Laboratory results reported in publication PMC7862700, “An all-to-all approach to the identification of sequence-specific readers for epigenetic DNA modifications on cytosine”.

Experiments:
Assay in all cases: DAPPL (digital affinity profiling via proximity ligation, sequencing); 10 mM Tris-HCl pH 7.5, 50 mM NaCl, 1 mM DTT, 4% glycerol, room temperature, 30 min; GST-TFs on glutathione beads, 16-mer random dsDNA library, 0.1% formaldehyde crosslink after washing; high values mean tight binding
FLI1 = molecular target: T1, FLI1 (Homo sapiens, UniProt Q01543 1-452); conditions: protein: recombinant; tags: N-terminal GST; dsDNA, one strand shown
T1 sequence: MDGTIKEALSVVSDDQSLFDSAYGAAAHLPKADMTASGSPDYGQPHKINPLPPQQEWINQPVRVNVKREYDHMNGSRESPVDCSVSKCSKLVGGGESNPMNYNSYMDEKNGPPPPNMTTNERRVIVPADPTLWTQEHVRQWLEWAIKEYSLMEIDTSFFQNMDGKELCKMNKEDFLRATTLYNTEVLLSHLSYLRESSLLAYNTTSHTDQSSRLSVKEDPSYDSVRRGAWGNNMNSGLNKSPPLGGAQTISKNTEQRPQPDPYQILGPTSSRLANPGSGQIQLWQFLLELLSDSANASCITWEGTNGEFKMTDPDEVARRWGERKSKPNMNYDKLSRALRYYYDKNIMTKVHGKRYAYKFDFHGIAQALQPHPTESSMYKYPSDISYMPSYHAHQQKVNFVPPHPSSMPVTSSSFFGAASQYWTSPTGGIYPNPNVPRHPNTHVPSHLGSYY
Method in brief: (§1)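 Pools of DNA-barcoded human transcription factors, expressed in yeast as GST fusions on glutathione beads and combined with a tag-only sample, were incubated with 200 nmole of a 16-mer random double-stranded DNA library. Incubation took 30 min at room temperature in Tris/NaCl/DTT/glycerol buffer and was followed by washing, 0.1% formaldehyde crosslinking, proximity ligation (BsaI/T4 ligase, 1 h, 37 °C), PCR amplification and sequencing on an Illumina NextSeq500. Binding signal is the ratio of a hexamer's read frequency for a factor to its frequency for the tag-only sample.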

ELK1 = molecular target: T2, ELK1 (Homo sapiens, UniProt P19419 1-428); conditions: protein: recombinant; tags: N-terminal GST; dsDNA, one strand shown
T2 sequence: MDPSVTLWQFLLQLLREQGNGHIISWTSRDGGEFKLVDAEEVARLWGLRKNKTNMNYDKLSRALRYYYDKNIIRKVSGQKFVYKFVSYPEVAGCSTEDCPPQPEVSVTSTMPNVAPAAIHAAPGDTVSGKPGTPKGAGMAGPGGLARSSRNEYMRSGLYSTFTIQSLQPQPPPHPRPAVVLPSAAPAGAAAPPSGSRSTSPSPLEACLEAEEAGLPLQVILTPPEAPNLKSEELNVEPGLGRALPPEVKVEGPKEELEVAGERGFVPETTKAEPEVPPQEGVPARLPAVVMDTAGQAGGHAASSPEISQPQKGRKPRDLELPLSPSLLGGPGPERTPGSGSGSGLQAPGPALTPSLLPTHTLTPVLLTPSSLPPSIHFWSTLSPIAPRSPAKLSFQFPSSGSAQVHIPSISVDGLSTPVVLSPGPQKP
Method in brief: as §1

GABPA = molecular target: T3, GABPA (Homo sapiens, UniProt Q06546 1-454); conditions: protein: recombinant; tags: N-terminal GST; dsDNA, one strand shown
T3 sequence: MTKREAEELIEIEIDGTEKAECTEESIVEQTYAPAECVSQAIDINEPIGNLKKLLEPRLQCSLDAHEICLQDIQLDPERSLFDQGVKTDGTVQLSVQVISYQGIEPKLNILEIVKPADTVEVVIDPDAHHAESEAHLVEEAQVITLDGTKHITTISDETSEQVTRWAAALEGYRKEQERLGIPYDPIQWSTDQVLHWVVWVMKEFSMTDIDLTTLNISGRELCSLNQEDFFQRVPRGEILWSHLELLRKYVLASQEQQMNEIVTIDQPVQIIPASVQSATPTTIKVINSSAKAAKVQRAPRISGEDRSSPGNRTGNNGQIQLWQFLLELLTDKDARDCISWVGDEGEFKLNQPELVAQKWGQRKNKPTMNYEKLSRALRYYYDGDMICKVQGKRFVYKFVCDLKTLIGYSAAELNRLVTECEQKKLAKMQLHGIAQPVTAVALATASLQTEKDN
Method in brief: as §1

ERG = molecular target: T4, ERG (Homo sapiens, UniProt P11308 1-479); conditions: protein: recombinant; tags: N-terminal GST; dsDNA, one strand shown
T4 sequence: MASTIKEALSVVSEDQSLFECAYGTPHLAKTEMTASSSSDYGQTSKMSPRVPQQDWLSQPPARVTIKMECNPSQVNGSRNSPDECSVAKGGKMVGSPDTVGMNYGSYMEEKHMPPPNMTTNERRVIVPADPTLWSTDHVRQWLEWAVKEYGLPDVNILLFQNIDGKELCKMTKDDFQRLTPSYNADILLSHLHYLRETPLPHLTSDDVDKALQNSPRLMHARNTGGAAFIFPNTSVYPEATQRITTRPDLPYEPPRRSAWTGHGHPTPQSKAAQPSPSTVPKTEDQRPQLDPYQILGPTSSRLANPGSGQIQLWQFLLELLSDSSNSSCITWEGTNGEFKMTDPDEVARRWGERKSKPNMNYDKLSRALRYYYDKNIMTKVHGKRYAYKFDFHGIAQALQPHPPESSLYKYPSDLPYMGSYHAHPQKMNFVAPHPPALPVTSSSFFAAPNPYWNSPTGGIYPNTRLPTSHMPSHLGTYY
Method in brief: as §1

ELF1 = ELF1 (Homo sapiens, UniProt P32519 1-619); conditions: protein: recombinant; tags: N-terminal GST; dsDNA, one strand shown
Method in brief: as §1

EHF = molecular target: T5, EHF (Homo sapiens, UniProt Q9NZC4 1-300); conditions: protein: recombinant; tags: N-terminal GST; dsDNA, one strand shown
T5 sequence: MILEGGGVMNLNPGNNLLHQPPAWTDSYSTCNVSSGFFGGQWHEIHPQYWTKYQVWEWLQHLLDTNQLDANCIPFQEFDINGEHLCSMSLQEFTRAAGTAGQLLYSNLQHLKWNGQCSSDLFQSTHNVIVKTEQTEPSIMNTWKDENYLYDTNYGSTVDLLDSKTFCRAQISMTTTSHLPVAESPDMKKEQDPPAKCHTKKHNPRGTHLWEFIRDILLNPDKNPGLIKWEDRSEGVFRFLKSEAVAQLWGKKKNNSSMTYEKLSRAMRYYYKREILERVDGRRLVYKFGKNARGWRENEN
Method in brief: as §1

SPI1 = SPI1 (Homo sapiens, UniProt P17947 1-270); conditions: protein: recombinant; tags: N-terminal GST; dsDNA, one strand shown
Method in brief: as §1

SPIB = SPIB (Homo sapiens, UniProt Q01892 1-262); conditions: protein: recombinant; tags: N-terminal GST; dsDNA, one strand shown
Method in brief: as §1

ELK3 = molecular target: T6, ELK3 (Homo sapiens, UniProt P41970 1-407); conditions: protein: recombinant; tags: N-terminal GST; dsDNA, one strand shown
T6 sequence: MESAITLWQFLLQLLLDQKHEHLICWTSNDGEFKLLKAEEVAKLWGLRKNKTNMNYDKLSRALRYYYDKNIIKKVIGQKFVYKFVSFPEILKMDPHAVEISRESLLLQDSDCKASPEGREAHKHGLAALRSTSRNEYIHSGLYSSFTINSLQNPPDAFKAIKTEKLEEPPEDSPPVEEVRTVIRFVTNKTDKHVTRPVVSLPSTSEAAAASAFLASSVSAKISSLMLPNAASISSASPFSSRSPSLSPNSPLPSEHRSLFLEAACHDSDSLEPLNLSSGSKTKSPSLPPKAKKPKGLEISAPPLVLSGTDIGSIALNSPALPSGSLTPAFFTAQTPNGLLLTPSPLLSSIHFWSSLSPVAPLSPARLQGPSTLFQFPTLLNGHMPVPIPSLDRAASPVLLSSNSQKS
Method in brief: as §1

FEV = molecular target: T7, FEV (Homo sapiens, UniProt Q99581 1-238); conditions: protein: recombinant; tags: N-terminal GST; dsDNA, one strand shown
T7 sequence: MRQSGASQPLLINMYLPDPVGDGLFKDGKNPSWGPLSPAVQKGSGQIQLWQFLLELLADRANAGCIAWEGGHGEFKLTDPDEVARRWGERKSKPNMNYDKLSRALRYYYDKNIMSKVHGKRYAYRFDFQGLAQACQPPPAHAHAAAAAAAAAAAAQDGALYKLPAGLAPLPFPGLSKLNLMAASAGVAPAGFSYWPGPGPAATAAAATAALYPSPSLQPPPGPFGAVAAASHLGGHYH
Method in brief: as §1

ETV5 = ETV5 (Homo sapiens, UniProt P41161 1-510); conditions: protein: recombinant; tags: N-terminal GST; dsDNA, one strand shown
Method in brief: as §1

HSF1 = HSF1 (Homo sapiens, UniProt Q00613 1-529); conditions: protein: recombinant; tags: N-terminal GST; chain copies: 3; dsDNA, one strand shown
Method in brief: as §1

SPIC = molecular target: T8, SPIC (Homo sapiens, UniProt Q8N5J4 1-248); conditions: protein: recombinant; tags: N-terminal GST; dsDNA, one strand shown
T8 sequence: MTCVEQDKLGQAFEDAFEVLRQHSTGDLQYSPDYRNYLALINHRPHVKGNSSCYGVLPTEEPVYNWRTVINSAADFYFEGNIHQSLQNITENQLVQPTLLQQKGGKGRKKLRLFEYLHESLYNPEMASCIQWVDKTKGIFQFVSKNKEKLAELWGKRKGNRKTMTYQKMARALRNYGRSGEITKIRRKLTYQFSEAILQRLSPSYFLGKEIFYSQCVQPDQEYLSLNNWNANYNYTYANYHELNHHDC
Method in brief: as §1

ELF4 = ELF4 (Homo sapiens, UniProt Q99607 1-663); conditions: protein: recombinant; tags: N-terminal GST; dsDNA, one strand shown
Method in brief: as §1

ELK4 = molecular target: T9, ELK4 (Homo sapiens, UniProt P28324-2 1-405); conditions: protein: recombinant; tags: N-terminal GST; dsDNA, one strand shown
T9 sequence: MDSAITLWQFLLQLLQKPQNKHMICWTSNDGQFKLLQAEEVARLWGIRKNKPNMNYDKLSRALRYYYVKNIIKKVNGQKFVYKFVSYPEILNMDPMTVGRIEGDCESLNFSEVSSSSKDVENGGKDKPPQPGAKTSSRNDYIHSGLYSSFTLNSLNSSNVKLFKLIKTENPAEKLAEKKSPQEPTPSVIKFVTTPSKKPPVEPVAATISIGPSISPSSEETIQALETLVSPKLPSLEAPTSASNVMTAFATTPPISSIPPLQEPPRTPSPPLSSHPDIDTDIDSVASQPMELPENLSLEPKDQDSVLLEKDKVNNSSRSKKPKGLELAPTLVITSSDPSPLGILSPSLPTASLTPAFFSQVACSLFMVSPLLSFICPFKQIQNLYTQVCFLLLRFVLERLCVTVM
Method in brief: as §1

ETV2 = molecular target: T10, ETV2 (Homo sapiens, UniProt O00321 1-342); conditions: protein: recombinant; tags: N-terminal GST; dsDNA, one strand shown
T10 sequence: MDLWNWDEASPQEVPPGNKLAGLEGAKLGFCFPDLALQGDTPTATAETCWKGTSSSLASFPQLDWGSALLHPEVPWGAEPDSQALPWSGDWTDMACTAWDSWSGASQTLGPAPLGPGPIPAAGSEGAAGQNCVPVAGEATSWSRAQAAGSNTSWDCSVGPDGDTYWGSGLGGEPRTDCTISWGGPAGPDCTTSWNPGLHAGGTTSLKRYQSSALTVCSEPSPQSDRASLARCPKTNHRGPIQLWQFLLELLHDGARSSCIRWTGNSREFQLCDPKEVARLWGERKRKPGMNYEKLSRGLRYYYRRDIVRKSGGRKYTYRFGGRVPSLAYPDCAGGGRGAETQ
Method in brief: as §1

ELF3 = molecular target: T11, ELF3 (Homo sapiens, UniProt P78545 1-371); conditions: protein: recombinant; tags: N-terminal GST; dsDNA, one strand shown
T11 sequence: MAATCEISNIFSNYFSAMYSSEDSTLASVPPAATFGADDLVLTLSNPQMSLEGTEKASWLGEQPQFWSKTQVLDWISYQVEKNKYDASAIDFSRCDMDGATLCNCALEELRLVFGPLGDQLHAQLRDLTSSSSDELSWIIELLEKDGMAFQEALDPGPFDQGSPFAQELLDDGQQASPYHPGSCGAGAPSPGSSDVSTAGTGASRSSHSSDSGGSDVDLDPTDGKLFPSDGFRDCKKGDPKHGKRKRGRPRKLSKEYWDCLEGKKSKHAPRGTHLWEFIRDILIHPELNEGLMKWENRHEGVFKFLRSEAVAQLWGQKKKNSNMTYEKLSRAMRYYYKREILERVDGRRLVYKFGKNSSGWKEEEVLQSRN
Method in brief: as §1

CRX = CRX (Homo sapiens, UniProt O43186 1-299); conditions: protein: recombinant; tags: N-terminal GST; dsDNA, one strand shown
Method in brief: as §1

ETV1 = ETV1 (Homo sapiens, UniProt P50549 1-477); conditions: protein: recombinant; tags: N-terminal GST; dsDNA, one strand shown
Method in brief: as §1

HSF1, sequence (Q00613 whole entry): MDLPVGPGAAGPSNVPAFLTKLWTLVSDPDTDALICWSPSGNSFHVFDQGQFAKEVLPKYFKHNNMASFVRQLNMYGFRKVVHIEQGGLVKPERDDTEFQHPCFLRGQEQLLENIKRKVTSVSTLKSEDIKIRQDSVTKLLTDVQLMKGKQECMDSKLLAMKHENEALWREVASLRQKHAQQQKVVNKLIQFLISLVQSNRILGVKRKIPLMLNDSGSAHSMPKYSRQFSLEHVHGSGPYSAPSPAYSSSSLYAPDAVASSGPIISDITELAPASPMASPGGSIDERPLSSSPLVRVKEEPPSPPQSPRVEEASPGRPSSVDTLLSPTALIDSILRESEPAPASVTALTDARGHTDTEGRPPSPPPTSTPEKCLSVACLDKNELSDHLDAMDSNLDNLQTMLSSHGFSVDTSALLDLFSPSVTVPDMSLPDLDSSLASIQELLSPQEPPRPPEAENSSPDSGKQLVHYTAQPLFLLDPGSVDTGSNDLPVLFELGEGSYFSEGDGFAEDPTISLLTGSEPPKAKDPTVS
ETV5, sequence (P41161 whole entry): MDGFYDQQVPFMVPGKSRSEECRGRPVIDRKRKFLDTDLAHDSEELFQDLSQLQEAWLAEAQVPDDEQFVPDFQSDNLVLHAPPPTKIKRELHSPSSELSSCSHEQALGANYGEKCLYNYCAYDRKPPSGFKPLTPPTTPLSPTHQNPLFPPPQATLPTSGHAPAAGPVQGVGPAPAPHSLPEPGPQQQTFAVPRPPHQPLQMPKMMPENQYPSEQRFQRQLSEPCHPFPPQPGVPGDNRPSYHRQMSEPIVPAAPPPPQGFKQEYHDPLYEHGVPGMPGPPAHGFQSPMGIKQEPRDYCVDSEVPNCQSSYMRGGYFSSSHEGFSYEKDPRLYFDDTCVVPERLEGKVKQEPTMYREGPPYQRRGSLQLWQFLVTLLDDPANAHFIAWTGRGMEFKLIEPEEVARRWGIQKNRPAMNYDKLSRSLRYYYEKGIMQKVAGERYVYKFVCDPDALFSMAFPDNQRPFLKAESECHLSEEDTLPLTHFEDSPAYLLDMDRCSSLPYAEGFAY
SPIB, sequence (Q01892 whole entry): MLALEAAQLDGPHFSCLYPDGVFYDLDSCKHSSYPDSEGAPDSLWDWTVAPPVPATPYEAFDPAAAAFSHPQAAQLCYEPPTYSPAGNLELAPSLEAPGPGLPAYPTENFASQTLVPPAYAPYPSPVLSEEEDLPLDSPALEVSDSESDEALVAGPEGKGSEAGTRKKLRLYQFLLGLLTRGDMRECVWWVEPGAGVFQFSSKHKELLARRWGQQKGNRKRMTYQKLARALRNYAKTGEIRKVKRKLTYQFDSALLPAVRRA
ELF1, sequence (P32519 whole entry): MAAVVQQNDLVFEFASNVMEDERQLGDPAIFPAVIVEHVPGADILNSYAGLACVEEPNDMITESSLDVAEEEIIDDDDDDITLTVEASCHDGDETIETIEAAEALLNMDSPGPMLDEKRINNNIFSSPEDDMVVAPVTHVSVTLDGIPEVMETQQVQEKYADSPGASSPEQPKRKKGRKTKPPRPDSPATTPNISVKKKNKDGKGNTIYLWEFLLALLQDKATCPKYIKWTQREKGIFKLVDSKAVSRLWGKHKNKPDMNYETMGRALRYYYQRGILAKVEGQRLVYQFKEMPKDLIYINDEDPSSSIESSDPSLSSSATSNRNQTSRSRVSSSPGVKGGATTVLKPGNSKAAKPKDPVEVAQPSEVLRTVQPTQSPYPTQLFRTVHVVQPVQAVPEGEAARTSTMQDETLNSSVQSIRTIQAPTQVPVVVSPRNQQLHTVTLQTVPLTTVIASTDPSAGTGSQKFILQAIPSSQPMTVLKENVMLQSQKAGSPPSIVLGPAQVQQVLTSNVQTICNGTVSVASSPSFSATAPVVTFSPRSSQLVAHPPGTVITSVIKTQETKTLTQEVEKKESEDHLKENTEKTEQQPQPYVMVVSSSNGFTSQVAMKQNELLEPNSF
ELF4, sequence (Q99607 whole entry): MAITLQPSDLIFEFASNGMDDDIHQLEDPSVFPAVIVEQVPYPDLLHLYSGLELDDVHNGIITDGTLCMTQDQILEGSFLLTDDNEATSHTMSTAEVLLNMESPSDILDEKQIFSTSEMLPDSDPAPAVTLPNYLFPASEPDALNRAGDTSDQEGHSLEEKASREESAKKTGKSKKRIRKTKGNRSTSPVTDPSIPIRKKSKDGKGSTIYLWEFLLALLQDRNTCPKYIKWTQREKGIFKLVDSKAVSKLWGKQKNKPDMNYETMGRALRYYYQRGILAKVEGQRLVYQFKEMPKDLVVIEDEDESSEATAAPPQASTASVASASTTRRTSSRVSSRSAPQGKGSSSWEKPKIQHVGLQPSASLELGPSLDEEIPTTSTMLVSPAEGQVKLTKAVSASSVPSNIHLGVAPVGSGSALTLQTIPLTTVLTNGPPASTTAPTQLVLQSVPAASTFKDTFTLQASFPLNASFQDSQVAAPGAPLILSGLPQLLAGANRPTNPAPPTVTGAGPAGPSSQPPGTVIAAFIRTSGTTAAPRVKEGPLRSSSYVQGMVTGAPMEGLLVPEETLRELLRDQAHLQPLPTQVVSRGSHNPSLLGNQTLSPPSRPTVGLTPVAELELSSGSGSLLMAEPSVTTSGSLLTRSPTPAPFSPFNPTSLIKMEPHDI
CRX, sequence (O43186 whole entry): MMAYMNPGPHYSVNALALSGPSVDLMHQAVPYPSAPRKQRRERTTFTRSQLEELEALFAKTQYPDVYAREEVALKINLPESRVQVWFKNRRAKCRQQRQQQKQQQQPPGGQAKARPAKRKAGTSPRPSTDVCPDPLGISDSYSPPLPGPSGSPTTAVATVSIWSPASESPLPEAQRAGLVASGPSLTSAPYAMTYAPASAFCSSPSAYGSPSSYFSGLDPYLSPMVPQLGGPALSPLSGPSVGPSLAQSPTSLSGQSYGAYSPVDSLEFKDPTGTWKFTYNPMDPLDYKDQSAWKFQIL
ETV1, sequence (P50549 whole entry): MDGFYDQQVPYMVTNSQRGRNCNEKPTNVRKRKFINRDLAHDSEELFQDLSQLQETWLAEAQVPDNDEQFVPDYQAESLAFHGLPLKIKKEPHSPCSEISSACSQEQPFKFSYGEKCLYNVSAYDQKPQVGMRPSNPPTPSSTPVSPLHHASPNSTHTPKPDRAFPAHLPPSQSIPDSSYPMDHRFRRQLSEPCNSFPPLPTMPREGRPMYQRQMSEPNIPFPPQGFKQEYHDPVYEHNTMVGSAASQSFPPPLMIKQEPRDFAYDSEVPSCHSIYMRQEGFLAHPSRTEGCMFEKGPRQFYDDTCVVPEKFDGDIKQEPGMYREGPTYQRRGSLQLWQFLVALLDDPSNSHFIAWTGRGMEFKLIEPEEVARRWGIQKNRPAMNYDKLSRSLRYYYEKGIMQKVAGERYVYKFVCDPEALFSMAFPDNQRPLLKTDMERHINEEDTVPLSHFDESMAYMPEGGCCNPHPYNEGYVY

ATCGAT
binding signal (FLI1): 1.16 fold enrichment (6-mer frequency, TF over GST control)
binding signal (ELK1): 1.1 fold enrichment (6-mer frequency, TF over GST control)
binding signal (GABPA): 1.19 fold enrichment (6-mer frequency, TF over GST control)
binding signal (ERG): 1.15 fold enrichment (6-mer frequency, TF over GST control)
binding signal (ELF1): 1.15 fold enrichment (6-mer frequency, TF over GST control)
binding signal (EHF): 1.19 fold enrichment (6-mer frequency, TF over GST control)
binding signal (SPI1): 1.21 fold enrichment (6-mer frequency, TF over GST control)
binding signal (SPIB): 1.12 fold enrichment (6-mer frequency, TF over GST control)
binding signal (ELK3): 1.1 fold enrichment (6-mer frequency, TF over GST control)
binding signal (FEV): 1.02 fold enrichment (6-mer frequency, TF over GST control)
binding signal (ETV5): 1.17 fold enrichment (6-mer frequency, TF over GST control)
binding signal (HSF1): 1.26 fold enrichment (6-mer frequency, TF over GST control)
binding signal (SPIC): 1.2 fold enrichment (6-mer frequency, TF over GST control)
binding signal (ELF4): 1.17 fold enrichment (6-mer frequency, TF over GST control)
binding signal (ELK4): 1.23 fold enrichment (6-mer frequency, TF over GST control)
binding signal (ETV2): 1.08 fold enrichment (6-mer frequency, TF over GST control)
binding signal (ELF3): 1.19 fold enrichment (6-mer frequency, TF over GST control)
binding signal (CRX): 1.25 fold enrichment (6-mer frequency, TF over GST control)
binding signal (ETV1): 1.07 fold enrichment (6-mer frequency, TF over GST control)
